Measurements: the supplement of paper PMC7411054
Where a name gives a salt, the structure may show the parent alone.

What was measured:
Details in all cases: treatment time: 24 h
A549-ACTB-RAB5A [1] = assay: lowest phenotypically active concentration; higher = less potent
How it was run: (§1)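 Each of fifteen gene-edited A549, HepG2 and WPMY1 reporter lines, marked with BFP for segmentation and GFP and RFP/FusionRed, was treated in four wells at 0.3, 1, 3 or 9 µM for 24 h prior to live imaging. Normalisation of per-well live-cell features used solvent control wells. Deviation needed ≥3 of 4 wells beyond the 95th percentile of control Euclidean distances, and reproducibility needed a median replicate Pearson correlation above the 95th percentile of non-replicates. Both were required for phenotypic activity.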

A549-GM130-SQSTM1 [2] = assay: as above
How it was run: as §1

A549-TUBA1B-RELA [3] = assay: as above
How it was run: as §1

HepG2-ACTB-RAB5A [4] = assay: as above
How it was run: as §1

A549-ACTB-RAB5A [5] = assay: phenotypically active (imaging signature differs from DMSO and reproducible) at any of 0.3-9 uM (binary (1 = active, 0 = inactive)); higher = active
How it was run: as §1

A549-CANX-COX4 = assay: as above
How it was run: as §1

A549-GM130-SQSTM1 [6] = assay: as above
How it was run: as §1

A549-TP53BP1-CLTA = assay: as above
How it was run: as §1

A549-TUBA1B-RELA [7] = assay: as above
How it was run: as §1

HepG2-ACTB-RAB5A [8] = assay: as above
How it was run: as §1

HepG2-CANX-COX4 = assay: as above
How it was run: as §1

HepG2-GM130-SQSTM1 = assay: as above
How it was run: as §1

HepG2-TP53BP1-CLTA = assay: as above
How it was run: as §1

HepG2-TUBA1B-RELA = assay: as above
How it was run: as §1

WPMY1-ACTB-RAB5A = assay: as above
How it was run: as §1

WPMY1-CANX-COX4 [9] = assay: as above
How it was run: as §1

WPMY1-GM130-SQSTM1 = assay: as above
How it was run: as §1

WPMY1-TP53BP1-CLTA = assay: as above
How it was run: as §1

WPMY1-TUBA1B-RELA = assay: as above
How it was run: as §1

WPMY1-CANX-COX4 [10] = assay: lowest phenotypically active concentration; higher = less potent
How it was run: as §1

Compound | lowest phenotypically active concentration (A549-ACTB-RAB5A [1]) [µM] | lowest phenotypically active concentration (A549-GM130-SQSTM1 [2]) [µM] | lowest phenotypically active concentration (A549-TUBA1B-RELA [3]) [µM] | lowest phenotypically active concentration (HepG2-ACTB-RAB5A [4]) [µM] | phenotypically active (A549-ACTB-RAB5A [5]) | phenotypically active (A549-CANX-COX4) | phenotypically active (A549-GM130-SQSTM1 [6]) | phenotypically active (A549-TP53BP1-CLTA) | phenotypically active (A549-TUBA1B-RELA [7]) | phenotypically active (HepG2-ACTB-RAB5A [8]) | phenotypically active (HepG2-CANX-COX4) | phenotypically active (HepG2-GM130-SQSTM1) | phenotypically active (HepG2-TP53BP1-CLTA) | phenotypically active (HepG2-TUBA1B-RELA) | phenotypically active (WPMY1-ACTB-RAB5A) | phenotypically active (WPMY1-CANX-COX4 [9]) | phenotypically active (WPMY1-GM130-SQSTM1) | phenotypically active (WPMY1-TP53BP1-CLTA) | phenotypically active (WPMY1-TUBA1B-RELA) | lowest phenotypically active concentration (WPMY1-CANX-COX4 [10]) [µM]
CN1CCN([C@H]2CC[C@H](n3cc(-c4ccc(Oc5ccccc5)cc4)c4c(N)ncnc43)CC2)CC1 | ≤ 0.3 | ≤ 0.3 | ≤ 0.3 | ≤ 0.3 | 1 (active) | 1 (active) | 1 (active) | 1 (active) | 1 (active) | 1 (active) | 1 (active) | 1 (active) | 1 (active) | 1 (active) | 1 (active) | 0 (inactive) | 1 (active) | 1 (active) | 1 (active) | 
COc1cc2nc(N3CCN(C(=O)C4COc5ccccc5O4)CC3)nc(N)c2cc1OC (configuration not stated) [doxazosin] | 9 | 9 | 3 | 9 | 1 (active) | 1 (active) | 1 (active) | 1 (active) | 1 (active) | 1 (active) | 0 (inactive) | 1 (active) | 1 (active) | 1 (active) | 1 (active) | 1 (active) | 1 (active) | 1 (active) | 0 (inactive) | 9
CC(C)(C)c1cc(NC(=O)Nc2ccc(-c3cn4c(n3)sc3cc(OCCN5CCOCC5)ccc34)cc2)no1 [quizartinib] | 3 | 1 | 3 | 9 | 1 (active) | 1 (active) | 1 (active) | 1 (active) | 1 (active) | 1 (active) | 0 (inactive) | 1 (active) | 0 (inactive) | 1 (active) | 1 (active) | 1 (active) | 1 (active) | 1 (active) | 1 (active) | 1
CCCCNNC(=O)c1ccc(Br)cc1 | 1 | 3 | 3 | 1 | 1 (active) | 1 (active) | 1 (active) | 1 (active) | 1 (active) | 1 (active) | 1 (active) | 1 (active) | 1 (active) | 1 (active) | 0 (inactive) | 1 (active) | 1 (active) | 1 (active) | 1 (active) | 9
O=C1c2ccccc2-c2nc3nonc3nc21 | 3 | 3 | 3 | 3 | 1 (active) | 1 (active) | 1 (active) | 1 (active) | 1 (active) | 1 (active) | 1 (active) | 1 (active) | 1 (active) | 1 (active) | 1 (active) | 1 (active) | 0 (inactive) | 0 (inactive) | 1 (active) | 9
CCCC1(CCC)CCC2(CCN(CCCN(CC)CC)C2)CC1 [Atiprimod dihydrochloride] | ≤ 0.3 | ≤ 0.3 | ≤ 0.3 | 1 | 1 (active) | 1 (active) | 1 (active) | 1 (active) | 1 (active) | 1 (active) | 1 (active) | 1 (active) | 1 (active) | 1 (active) | 1 (active) | 1 (active) | 1 (active) | 1 (active) | 1 (active) | 1
COc1cc(O)cc(O)c1C(=O)/C=C/c1ccccc1 [Cardamonin] | 9 | 9 | 9 | 9 | 1 (active) | 1 (active) | 1 (active) | 1 (active) | 1 (active) | 1 (active) | 1 (active) | 1 (active) | 0 (inactive) | 1 (active) | 1 (active) | 1 (active) | 1 (active) | 1 (active) | 1 (active) | 9
O=C(NOC[C@H](O)CO)c1ccc(F)c(F)c1Nc1ccc(I)cc1F | ≤ 0.3 | ≤ 0.3 | 1 | ≤ 0.3 | 1 (active) | 1 (active) | 1 (active) | 1 (active) | 1 (active) | 1 (active) | 1 (active) | 1 (active) | 1 (active) | 1 (active) | 1 (active) | 0 (inactive) | 1 (active) | 1 (active) | 0 (inactive) | 
Cc1ccc(Nc2nccc(N(C)c3ccc4c(C)n(C)nc4c3)n2)cc1S(N)(=O)=O [pazopanib] | 1 | 3 | 3 |  | 1 (active) | 1 (active) | 1 (active) | 1 (active) | 1 (active) | 0 (inactive) | 1 (active) | 1 (active) | 1 (active) | 0 (inactive) | 1 (active) | 1 (active) | 0 (inactive) | 0 (inactive) | 1 (active) | 3
COc1cc2c(cc1O)CC[C@@H]1[C@@H]2CC[C@]2(C)[C@@H](O)CC[C@@H]12 [2-methoxyestradiol] | 1 | 1 | 1 | 3 | 1 (active) | 1 (active) | 1 (active) | 1 (active) | 1 (active) | 1 (active) | 1 (active) | 1 (active) | 1 (active) | 1 (active) | 1 (active) | 1 (active) | 0 (inactive) | 1 (active) | 1 (active) | 1
Cc1ccc(C(=O)N(CCCN)[C@@H](c2nc3cc(Cl)ccc3c(=O)n2Cc2ccccc2)C(C)C)cc1 [Ispinesib] | ≤ 0.3 | ≤ 0.3 | ≤ 0.3 | ≤ 0.3 | 1 (active) | 1 (active) | 1 (active) | 1 (active) | 1 (active) | 1 (active) | 1 (active) | 1 (active) | 1 (active) | 1 (active) | 1 (active) | 1 (active) | 1 (active) | 1 (active) | 1 (active) | 3
